{"source": "ChEMBL document CHEMBL5606458", "about": "“ASAP - ZIKV NS2B-NS3 protease fluorescence single point” (2024)", "molecular_target": "Nonstructural protein 3 (Zika virus) (UniProt A0A024AXB9)", "sequence (A0A024AXB9 as listed by the source)": "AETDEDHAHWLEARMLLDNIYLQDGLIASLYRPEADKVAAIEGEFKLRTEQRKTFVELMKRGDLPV", "key": {"[1]": {"details": "PRVABC59, Concentration 50.0 uM, Number of replicates 1.0"}, "[2]": {"details": "PRVABC59, Concentration 15.0 uM, Number of replicates 1.0"}}, "note": "The whole screen tested about 2,700 compounds, of which about 160 (5.9%) showed an effect of 50% or more. This is one part of a sample in which strong results are shown more often than they occur.", "data": [{"smiles": "CCCCCN(CCCCC)C(=O)C1CCN(c2ccc(C=O)cc2)CC1", "values": [{"measurement": "inhibition", "setting": "[1]", "value": 26.1, "unit": "%"}]}, {"smiles": "O=Cc1ccc(N2CCC(C(=O)Nc3c(F)cc(F)cc3Cl)CC2)cc1", "values": [{"measurement": "inhibition", "setting": "[1]", "value": 23.6, "unit": "%"}]}, {"smiles": "COc1cc2c(cc1NC(=O)c1cc(Cl)ccc1NS(=O)(=O)c1ccc(Oc3ccccc3Cl)cc1)oc1ccccc12", "values": [{"measurement": "inhibition", "setting": "[2]", "value": 36.2, "unit": "%"}]}, {"smiles": "O=C(Nc1ncccc1C(F)(F)F)c1cc(Cl)ccc1NS(=O)(=O)c1ccc(Oc2ccccc2Cl)cc1", "values": [{"measurement": "inhibition", "setting": "[2]", "value": 25.1, "unit": "%"}]}, {"smiles": "Cn1cc(NC(=O)c2cccc3ncccc23)cn1", "values": [{"measurement": "inhibition", "setting": "PRVABC59, Concentration 49.5 uM, Number of replicates 2.0, Standard deviation 3.392303236065074 %", "value": -6.29, "unit": "%"}, {"measurement": "inhibition", "setting": "PRVABC59, Concentration 99.01 uM, Number of replicates 2.0, Standard deviation 4.211868261497117 %", "value": -5.3, "unit": "%"}, {"measurement": "inhibition", "setting": "PRVABC59, Concentration 198.0 uM, Number of replicates 2.0, Standard deviation 3.7498965706755105 %", "value": -3.61, "unit": "%"}]}, {"smiles": "O=Cc1ccc(N2CCC(C(=O)N3CCN(CCOCCO)CC3)CC2)cc1", "values": [{"measurement": "inhibition", "setting": "[1]", "value": 21.2, "unit": "%"}]}, {"smiles": "COc1ccc([C@H](C)NC(=O)c2cc(Cl)ccc2NS(=O)(=O)c2ccc(Oc3ccccc3Cl)cc2)cc1", "values": [{"measurement": "inhibition", "setting": "[2]", "value": 35.3, "unit": "%"}]}, {"smiles": "O=Cc1ccc(N2CCC(C(=O)Nc3ccc(Cl)nc3Cl)CC2)cc1", "values": [{"measurement": "inhibition", "setting": "[1]", "value": 20.5, "unit": "%"}]}, {"smiles": "c1cnc2c(C3CCN(Cc4ccc5[nH]cnc5c4)CC3)c[nH]c2c1", "values": [{"measurement": "inhibition", "setting": "PRVABC59, Concentration 49.5 uM, Number of replicates 2.0, Standard deviation 2.816135776094685 %", "value": 1.64, "unit": "%"}, {"measurement": "inhibition", "setting": "PRVABC59, Concentration 99.01 uM, Number of replicates 2.0, Standard deviation 1.9941147484327908 %", "value": 7.38, "unit": "%"}, {"measurement": "inhibition", "setting": "PRVABC59, Concentration 198.0 uM, Number of replicates 2.0, Standard deviation 0.19707731493778816 %", "value": 19.3, "unit": "%"}]}, {"smiles": "CC(C)(C)c1ccc(S(=O)(=O)N2CCN(C(=O)c3cc(Cl)ccc3NS(=O)(=O)c3ccc(Oc4ccccc4Cl)cc3)CC2)cc1", "values": [{"measurement": "inhibition", "setting": "[2]", "value": 14.3, "unit": "%"}]}, {"smiles": "COc1ccc(S(=O)(=O)Nc2ccc(C(=O)O)cc2)cc1", "values": [{"measurement": "inhibition", "setting": "PRVABC59, Concentration 49.5 uM, Number of replicates 2.0, Standard deviation 1.0137935505852833 %", "value": 2.03, "unit": "%"}, {"measurement": "inhibition", "setting": "PRVABC59, Concentration 99.01 uM, Number of replicates 2.0, Standard deviation 1.063246976754026 %", "value": 4.7, "unit": "%"}, {"measurement": "inhibition", "setting": "PRVABC59, Concentration 198.0 uM, Number of replicates 2.0, Standard deviation 1.989546367228998 %", "value": 3.61, "unit": "%"}]}, {"smiles": "COc1ccc(S(=O)(=O)n2nc(OC(=O)c3ccccc3)cc2N)cc1", "values": [{"measurement": "inhibition", "setting": "PRVABC59, Concentration 49.5 uM, Number of replicates 2.0, Standard deviation 0.018531126353269887 %", "value": 99.1, "unit": "%"}, {"measurement": "inhibition", "setting": "PRVABC59, Concentration 99.01 uM, Number of replicates 2.0, Standard deviation 0.03874003445206144 %", "value": 99.1, "unit": "%"}, {"measurement": "inhibition", "setting": "PRVABC59, Concentration 198.0 uM, Number of replicates 2.0, Standard deviation 0.035373681367799316 %", "value": 99, "unit": "%"}]}, {"smiles": "COc1ccc(S(=O)(=O)N2CCC(C(=O)Nc3nc4ccccc4s3)CC2)cc1", "values": [{"measurement": "inhibition", "setting": "PRVABC59, Concentration 49.5 uM, Number of replicates 2.0, Standard deviation 3.281212488466362 %", "value": 4.02, "unit": "%"}, {"measurement": "inhibition", "setting": "PRVABC59, Concentration 99.01 uM, Number of replicates 2.0, Standard deviation 0.8753020409515783 %", "value": 5.17, "unit": "%"}, {"measurement": "inhibition", "setting": "PRVABC59, Concentration 198.0 uM, Number of replicates 2.0, Standard deviation 6.6794445217114635 %", "value": 7.79, "unit": "%"}]}, {"smiles": "CN(Cc1cccc(F)c1F)C(=O)c1cc(Cl)ccc1NS(=O)(=O)c1ccc(Oc2ccccc2Cl)cc1", "values": [{"measurement": "inhibition", "setting": "[2]", "value": 31.2, "unit": "%"}]}, {"smiles": "CC(C)CCN(CCC(C)C)C(=O)c1cc(Cl)ccc1NS(=O)(=O)c1ccc(Oc2ccccc2Cl)cc1", "values": [{"measurement": "inhibition", "setting": "[2]", "value": 18.8, "unit": "%"}]}, {"smiles": "CS(=O)(=O)c1ccc(O)c(NC(=O)c2cc(Cl)ccc2NS(=O)(=O)c2ccc(Oc3ccccc3Cl)cc2)c1", "values": [{"measurement": "inhibition", "setting": "[2]", "value": 32.3, "unit": "%"}]}, {"smiles": "COc1nscc1-c1ccccc1C(=O)Nc1cnn(C)c1", "values": [{"measurement": "inhibition", "setting": "PRVABC59, Concentration 49.5 uM, Number of replicates 2.0, Standard deviation 2.0613155081961194 %", "value": -1.46, "unit": "%"}, {"measurement": "inhibition", "setting": "PRVABC59, Concentration 99.01 uM, Number of replicates 2.0, Standard deviation 1.0972097923679232 %", "value": 1.42, "unit": "%"}, {"measurement": "inhibition", "setting": "PRVABC59, Concentration 198.0 uM, Number of replicates 2.0, Standard deviation 0.19246139208887503 %", "value": 3.36, "unit": "%"}]}, {"smiles": "O=C(Cn1sc2ccccc2c1=O)Nc1cccc(OCc2cn(CC(=O)Nc3ccccc3Oc3ccccc3)nn2)c1", "values": [{"measurement": "inhibition", "setting": "PRVABC59, Concentration 49.5 uM, Number of replicates 2.0, Standard deviation 0.019067908615904634 %", "value": 53.7, "unit": "%"}, {"measurement": "inhibition", "setting": "PRVABC59, Concentration 99.01 uM, Number of replicates 2.0, Standard deviation 0.0558469345004512 %", "value": 58.2, "unit": "%"}, {"measurement": "inhibition", "setting": "PRVABC59, Concentration 198.0 uM, Number of replicates 2.0, Standard deviation 0.30102425600760013 %", "value": 69.5, "unit": "%"}]}, {"smiles": "O=C(NCc1cccc(-n2cccn2)c1)c1cc(Cl)ccc1NS(=O)(=O)c1ccc(Oc2ccccc2Cl)cc1", "values": [{"measurement": "inhibition", "setting": "[2]", "value": 33.4, "unit": "%"}]}, {"smiles": "CCN(CC)S(=O)(=O)c1ccc(NC(=O)c2cc(Cl)ccc2NS(=O)(=O)c2ccc(Oc3ccccc3Cl)cc2)cc1", "values": [{"measurement": "inhibition", "setting": "[2]", "value": 27.6, "unit": "%"}]}, {"smiles": "Cc1nccn1-c1ccc(NC(=O)c2cc(Cl)ccc2NS(=O)(=O)c2ccc(Oc3ccccc3Cl)cc2)cc1", "values": [{"measurement": "inhibition", "setting": "[2]", "value": 43.8, "unit": "%"}]}, {"smiles": "CCN1CCN(c2ccc(NC(=O)c3cc(Cl)ccc3NS(=O)(=O)c3ccc(Oc4ccccc4Cl)cc3)cc2)CC1", "values": [{"measurement": "inhibition", "setting": "[2]", "value": 17.1, "unit": "%"}]}, {"smiles": "O=C(Nc1ccc(-n2cccn2)cc1)c1cc(Cl)ccc1NS(=O)(=O)c1ccc(Oc2ccccc2Cl)cc1", "values": [{"measurement": "inhibition", "setting": "[2]", "value": 71.5, "unit": "%"}]}, {"smiles": "O=C(Nc1ccc(-n2ccnc2)cc1)c1cc(Cl)ccc1NS(=O)(=O)c1ccc(Oc2ccccc2Cl)cc1", "values": [{"measurement": "inhibition", "setting": "[2]", "value": 63.6, "unit": "%"}]}, {"smiles": "COc1ccc([C@@H](C)NC(=O)C2CCN(c3ccc(C=O)cc3)CC2)cc1OC", "values": [{"measurement": "inhibition", "setting": "PRVABC59, Concentration 10.0 uM, Number of replicates 1.0", "value": 22.9, "unit": "%"}]}, {"smiles": "CC(C)(C)[C@H](NC(=O)c1cc(Cl)ccc1NS(=O)(=O)c1ccc(Oc2ccccc2Cl)cc1)c1ccccc1", "values": [{"measurement": "inhibition", "setting": "[2]", "value": 57.8, "unit": "%"}]}, {"smiles": "C[C@@H](CC(C)(C)c1ccccc1)NC(=O)c1cc(Cl)ccc1NS(=O)(=O)c1ccc(Oc2ccccc2Cl)cc1", "values": [{"measurement": "inhibition", "setting": "[2]", "value": 18.2, "unit": "%"}]}, {"smiles": "C[C@H](NC(=O)c1cc(Cl)ccc1NS(=O)(=O)c1ccc(Oc2ccccc2Cl)cc1)c1ccccc1C(F)(F)F", "values": [{"measurement": "inhibition", "setting": "[2]", "value": 42.7, "unit": "%"}]}, {"smiles": "C[C@H](NC(=O)c1cc(Cl)ccc1NS(=O)(=O)c1ccc(Oc2ccccc2Cl)cc1)c1cccc(C(F)(F)F)c1", "values": [{"measurement": "inhibition", "setting": "[2]", "value": 39.3, "unit": "%"}]}, {"smiles": "O=C(N[C@H](c1ccccc1)C(F)(F)F)c1cc(Cl)ccc1NS(=O)(=O)c1ccc(Oc2ccccc2Cl)cc1", "values": [{"measurement": "inhibition", "setting": "[2]", "value": 60.6, "unit": "%"}]}, {"smiles": "O=C(N[C@H](c1ccccc1)[C@@H](O)c1ccccc1)c1cc(Cl)ccc1NS(=O)(=O)c1ccc(Oc2ccccc2Cl)cc1", "values": [{"measurement": "inhibition", "setting": "[2]", "value": 45.7, "unit": "%"}]}, {"smiles": "Cc1cnccc1NC(=O)c1cccc(-n2cnnn2)c1", "values": [{"measurement": "inhibition", "setting": "PRVABC59, Concentration 49.5 uM, Number of replicates 2.0, Standard deviation 4.148081450793093 %", "value": -4.56, "unit": "%"}, {"measurement": "inhibition", "setting": "PRVABC59, Concentration 99.01 uM, Number of replicates 2.0, Standard deviation 2.8220872377424997 %", "value": -2.1, "unit": "%"}, {"measurement": "inhibition", "setting": "PRVABC59, Concentration 198.0 uM, Number of replicates 2.0, Standard deviation 5.644174285824181 %", "value": -3.31, "unit": "%"}]}, {"smiles": "O=Cc1ccc(N2CCC(C(=O)Nc3ccc(F)cc3Br)CC2)cc1", "values": [{"measurement": "inhibition", "setting": "[1]", "value": 20.8, "unit": "%"}]}, {"smiles": "CCN(CCOc1ccccc1C)C(=O)C1CCN(c2ccc(C=O)cc2)CC1", "values": [{"measurement": "inhibition", "setting": "[1]", "value": 25.1, "unit": "%"}]}, {"smiles": "O=C(c1cc(Cl)ccc1NS(=O)(=O)c1ccc(Oc2ccccc2Cl)cc1)N1CCCN(c2ccc(C(F)(F)F)cn2)CC1", "values": [{"measurement": "inhibition", "setting": "[2]", "value": 30, "unit": "%"}]}, {"smiles": "CCN1CCOC[C@H]1C(=O)Nc1cc(Cl)cc(C(=O)NC(C)(C)CO)c1", "values": [{"measurement": "inhibition", "setting": "PRVABC59, Concentration 49.5 uM, Number of replicates 2.0, Standard deviation 1.425535849610213 %", "value": -1.8, "unit": "%"}, {"measurement": "inhibition", "setting": "PRVABC59, Concentration 99.01 uM, Number of replicates 2.0, Standard deviation 1.345541763339264 %", "value": -2.76, "unit": "%"}, {"measurement": "inhibition", "setting": "PRVABC59, Concentration 198.0 uM, Number of replicates 2.0, Standard deviation 3.0049064318797343 %", "value": -3.73, "unit": "%"}]}]}
